According to PubChem BioAssay AID2546 (National Center for Advancing Translational Sciences (NCATS), 2010):
The campaign covered roughly 310,000 compounds. About 11,000 (3.5%) were called active. A call without a number means that no potency is given here. Inconclusive results (about 8%) are left out. The call rests on the fitted dose curve; in most records, active means well fitted inhibition curve with a large enough effect; inconclusive means small, poorly fitted or top-dose-only effect, or effect the other way; inactive means flat fitted curve, though single readings scatter. The sample as a whole holds a higher share of actives than the screen did.

Test: VP16 counterscreen qHTS for inhibitors of ROR gamma transcriptional activity;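 further: Gal4-VP16 expression switched on by copper sulfate through the metallothionein promoter; nearly all actives have a fitted effect of over 50% in size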
Conditions: Drosophila S2 Gal4-VP16 UAS-luciferase, luminescence, 20 h; series mostly up to 53.6 µM
Potency means the concentration at half of the fitted maximal effect.

Row | SMILES | Potency
1 | CCOC(=O)c1c(C)nc(-c2ccccc2)nc1NC(=O)C(C)C | inactive
2 | COc1ccc(C(=O)Nc2ncc3c(n2)-c2ccccc2CC3)cc1 | inactive
3 | CC(=O)c1c(-c2ccccc2)c2ccccc2[nH]c1=O | inactive
4 | CCc1cc(-c2n[nH]c(=S)n2CC(C)C)cs1 | 11.2 µM (active)
5 | O=C(COC(=O)/C(=C/c1cccs1)c1cccs1)NCc1ccccc1Cl | 0.631 µM (active)
6 | CC(=O)Oc1c2c(c3c(c1CC=C(C)C)O[C@@]14C(=CC5CC1C(C)(C)OC4(C/C=C(\C)C(=O)O)C5=O)C3=O)OC(C)(CCC=C(C)C)C=C2 (stereo not given in full) | 5.62 µM (active)
7 | CCCc1nc2sc3c(c2c(=O)n1NC(=O)CCCl)CCCC3 | inactive
8 | COc1ccc(-c2cc(=O)oc3cc(OCC(=O)N(C)C4CCS(=O)(=O)C4)ccc23)cc1 (stereo not given) | inactive
9 | C[n+]1ccc(C(=O)NCc2ccccc2)cc1 | inactive
10 | COc1ccc(N(Cc2ccc(N(C)C)cc2)C(=O)c2ccc(S(C)(=O)=O)cc2)cc1 | inactive
11 | CCCCN(C)CCCNC(=O)c1cc(-c2cccs2)nc2ccccc12 | inactive
12 | CCn1c(=O)c2ccccc2n(CC(=O)N2CCCc3ccccc32)c1=O | inactive
13 | COc1cc(C(=O)NC(=S)NCc2ccco2)cc(OC)c1OC | 6.31 µM (active)
14 | Cn1c(SCC(=O)N2CCCC2)nnc1-c1ccc2c(c1)OCO2 | inactive
15 | CCN1CCN(C2CCCCC2NS(=O)(=O)c2ccc(Cl)cc2)CC1 (stereo not given) | inactive
16 | CCOC(=O)c1ccc(NC(=O)c2nc[nH]c2C(=O)NCc2ccccc2)cc1 | 5.62 µM (active)
17 | COc1ccc(S(=O)(=O)Nc2ccc(O)c(Sc3nc4ccccc4s3)c2)cc1 | inactive
18 | COC(=O)c1cccc(N(C(=O)CNC(=O)c2cccs2)C(C(=O)NCC2CCCO2)c2ccc(OC)c(OC)c2)c1 (stereo not given) | inactive
19 | Cc1cccc(C)c1NC(=O)C(Cl)C(=O)c1ccccc1 (stereo not given) | 22.4 µM (active)
20 | Cc1cccc(N2CCN(C(=O)c3cccc(N4C(=O)C5C6C=CC(C6)C5C4=O)c3)CC2)c1C (stereo not given) | inactive
21 | Cc1cc2oc(=O)cc(CN3CCN(Cc4ccccc4)CC3)c2cc1C | inactive
22 | COc1cccc(C(=O)NCCSc2ccc(Br)cc2)c1 | inactive
23 | CCOc1ccc2c(c1)c(=O)c(S(=O)(=O)c1ccc(C)cc1)cn2CC | inactive
24 | O=C1C2C(c3ccccc3)CC=CC2C(c2ccoc2)N1Cc1ccccc1 (stereo not given) | inactive
25 | CN(C)S(=O)(=O)c1ccc(NC(=O)COC(=O)Cn2[nH]c(=O)c3ccccc3c2=O)cc1 | inactive
26 | CCCn1c(=O)c(C(=O)Nc2cc(C)ccn2)c(O)c2ccccc21 | inactive
27 | CC(=O)Nc1ccc(NC(=O)C(C)OC(=O)c2ccccc2C(=O)c2ccc(Cl)c([N+](=O)[O-])c2)cc1 (stereo not given) | inactive

Row | SMILES | Potency
28 | Cc1cc2nc(-c3ccc(NC(=O)c4cccnc4)cc3)oc2cc1C | inactive
29 | COC(=O)c1cc(S(=O)(=O)Nc2ccc(C)c(F)c2)c[nH]1 | inactive
30 | COc1cc(OC)c(C(=O)NCc2ccc3c(c2)OCO3)cc1OC | inactive
31 | COC(=O)c1cc(NS(=O)(=O)c2ccc3c(c2)c(=O)n(C)c(=O)n3C)cc(C(=O)OC)c1 | inactive
32 | CC(=O)Nc1ccc(S(=O)(=O)NC2Cc3ccccc3C2)cc1 | inactive
33 | CC(=O)Nc1cccc(NC(=O)c2ccc3c(c2)CCN3S(C)(=O)=O)c1 | inactive
34 | COc1cccc(-c2noc(C3CCCN(C(=O)c4ccc(F)cc4)C3)n2)c1 (stereo not given) | inactive
35 | Cc1c(CCC(=O)N[C@@H](CC(C)C)C(=O)O)c(=O)oc2c(C)c3oc4c(c3cc12)CCCC4 | inactive
36 | O=C(CSCC(=O)Nc1cccc([N+](=O)[O-])c1)Nc1ccccc1 | inactive
37 | C/C(=N\NC(=O)c1cccnc1)c1ccc(-c2ccccc2)cc1 | inactive
38 | O=C(NC1CCCCC1)c1ccc2c(=O)n(CC3CCCO3)c(=O)[nH]c2c1 (stereo not given) | inactive
39 | COc1cc2c(cc1/C=C1/NC(=O)N(c3ccccc3)C1=O)OCO2 | inactive
40 | Cn1c(C(=O)N2CCCC(C(=O)NCc3ccccc3)C2)cc2sccc21 (stereo not given) | inactive
41 | CC(C)(C)OC(=O)NNc1c2ccccc2nc2ccccc12 | inactive
42 | COc1cc(OC)c(OC)cc1/C=N/Nc1ncnc2c1[nH]c1ccc(C)cc12 | inactive
43 | CCOC(=O)C1CCN(C(=O)COc2cccc3ccccc23)CC1 | inactive
44 | Cc1ccn(CC(=O)N2N=C(C(F)F)CC2(O)C(F)F)n1 (stereo not given) | inactive
45 | COc1c(Cl)cc(C(=O)Nc2ccc(Cl)cn2)cc1Cl | inactive
46 | Cc1occc(=O)c1OCc1ccc(F)cc1 | inactive
47 | CC(=O)Nc1ccc(C(=O)N(C2=NC(C)CS2)c2ccc(Cl)cc2)cc1 (stereo not given) | inactive
48 | O=C(CN1CCC(NC(=O)Nc2ccccc2)CC1)Nc1cccc([N+](=O)[O-])c1 | inactive
49 | O=C(O)c1ccccc1CSc1nc2ccccc2s1 | inactive
50 | Cc1c(NC(=S)NCc2ccc(F)cc2)cccc1[N+](=O)[O-] | 15.8 µM (active)
51 | CC(=O)Nc1ccc(S(=O)(=O)N(C)CC(=O)NCCC2=CCCCC2)cc1 | inactive
52 | O=C(Nc1cccc(Cl)c1N1CCOCC1)c1cccnc1 | inactive
53 | Cc1ccccc1CCNC(=O)C1CCC(=O)N(Cc2ccc(Cl)cc2)C1 (stereo not given) | inactive
54 | O=C(Cc1cccc2ccccc12)NCCC1=CCCCC1 | inactive

Row | SMILES | Potency
55 | CC/C(C)=N/Nc1nc2sc3c(c2c(=O)[nH]1)CC(C)(C)OC3 | inactive
56 | COC(=O)N/N=C/c1cn(CCCOc2ccc(C)cc2)c2ccccc12 | 1 µM (active)
57 | Cc1ccc(NC(=S)N(CCCN2CCC(C)CC2)Cc2ccco2)cc1 | inactive
58 | CC(C)(O)C#Cc1ccc(CN2CCC(CO)(CCc3ccccc3)CC2)cc1 | inactive
59 | COc1ccccc1CN(C)C(=O)c1cc2ccccc2o1 | inactive
60 | COc1cccc(N(CC(=O)NCCSc2ccccn2)S(C)(=O)=O)c1 | inactive
61 | Cc1ccc(-c2csc(NC3OC(=O)c4ccccc43)n2)cc1 (stereo not given) | inactive
62 | Cc1cccc(S(=O)(=O)N2CN(CC3CCCO3)c3nc4ccccc4nc32)c1 (stereo not given) | inactive
63 | Cc1onc(-c2ccccc2)c1C(=O)NNC(=S)NC(=O)c1ccc(F)cc1 | 2 µM (active)
64 | COCc1nc2ccccc2n1Cc1ccccc1Br | 5.62 µM (active)
65 | O=C(CN1CCOC1=O)N1CCCC(Nc2ccc(F)c(F)c2)C1 (stereo not given) | inactive
66 | COc1ccc(NC(=S)NCCN2CCC(C)CC2)cc1 | inactive
67 | COc1ccc(-c2nonc2NC(=O)c2oc3ccc(F)cc3c2C)cc1OC | inactive
68 | CCOc1cc2[nH]c(=S)n(Cc3ccc(C(=O)N4CCN(C)CC4)cc3)c(=O)c2cc1OCC | inactive
69 | O=C(CCNS(=O)(=O)c1cccs1)N1CCN(c2ccc(F)cc2)CC1 | inactive
70 | CCS(=O)(=O)N1Cc2ccccc2CC1C(=O)Nc1ccc(OC)cc1OC (stereo not given) | inactive
71 | Cc1cc(C)cc(NC(=S)NCc2ccc(F)cc2)c1 | 3.98 µM (active)
72 | Cn1cccc1/C=N/NC(=O)c1ccc(OC(F)(F)C(F)F)cc1 | 5.62 µM (active)
73 | CCCn1c(CCNc2nc(-c3ccc(OC)cc3)cs2)nc2ccccc21 | inactive
74 | Cc1cccc(NC(=S)NCCc2ccc(F)cc2)c1C | 6.31 µM (active)
75 | O=C(C1CCCN(S(=O)(=O)c2ccc([N+](=O)[O-])cc2)C1)N1CCCCC1 (stereo not given) | inactive
76 | CC1CCCCN1C(=S)NCc1ccccc1 (stereo not given) | inactive
77 | OC(COc1ccc(F)cc1Cl)CN1CCc2ccccc2C1 (stereo not given) | inactive
78 | CCC(C)[C@H](NC(=O)N1CCn2c1nc1ccccc12)C(=O)NCc1ccc(OC)cc1 (stereo not given in full) | inactive
79 | CCCCNC(=S)N/N=C1\CCCCc2ccccc21 | 4.47 µM (active)
80 | CCc1ccc(N(CC(=O)Nc2sc3c(c2C(=O)OC)CCCC3)S(C)(=O)=O)cc1 | inactive
81 | Cc1c2c(nc3ccccc13)-c1cccc(=O)n1C2 | 8.91 µM (active)

Row | SMILES | Potency
82 | CCN(CC)S(=O)(=O)c1ccc(N2CCN(C)CC2)c(NC(=O)Nc2ccccc2F)c1 | inactive
83 | Oc1cccc(/C=N/Nc2ccc(Cl)nn2)c1O | 2.82 µM (active)
84 | CCOc1ccc(NC(=O)C2CCN(C(=O)N3CCOc4ccccc43)CC2)cc1 | inactive
85 | CC1=C(C(N)=O)C(c2ccc3c(c2)OCO3)n2nc(-c3cccc(C)c3)nc2N1 (stereo not given) | 20 µM (active)
86 | CCOc1ccc(S(=O)(=O)Nc2ccc(S(=O)(=O)Nc3cc(OC)ccc3OC)cc2)cc1 | inactive
87 | CCOc1cc(/C=C(/C#N)c2ccc(Cl)cc2)cc(Cl)c1OCC(=O)O | 0.794 µM (active)
88 | Cc1c(C)c(C)c(S(=O)(=O)NCCc2ccccn2)c(C)c1C | inactive
89 | COc1ccccc1NC(=S)N1CCN(c2ccc(F)cc2)CC1 | inactive
90 | COc1cc(/C=N/O)cc(Br)c1OS(=O)(=O)c1ccc(C)cc1 | 11.2 µM (active)
91 | COc1ccc(C(=O)N2CCCC(C(=O)c3ccccc3OC)C2)cc1OC (stereo not given) | inactive
92 | COc1ccc(NC(=O)Nc2cccc3cccnc23)cc1 | inactive
93 | C/C(=N\NC(=O)NC1CCCCC1)c1ccc(OC(F)F)cc1OC(F)F | inactive
94 | C/C(=N\NC(=S)Nc1ccc(C)cc1)c1cc2ccccc2o1 | 0.794 µM (active)
95 | O=S(=O)(c1cccc(Cn2nnc(-c3ccc(F)cc3)n2)c1)N1CCOCC1 | 11.2 µM (active)
96 | Cc1c(CC(=O)NCC(=O)NCC(=O)O)c(=O)oc2cc3oc4c(c3cc12)CCCC4 | inactive
97 | Cc1nc2ccccc2n1CC(=O)N/N=C/c1cccnc1 | inactive
98 | O=C(Nc1cccc(-c2cscn2)c1)C1CCN(Cc2ccsc2)CC1 | inactive
99 | CC1CCCC(C)N1C(=O)CSc1nnnn1C1CCCC1 (stereo not given) | inactive
100 | COc1cccc2c(N/N=C/c3ccco3)cc(C)nc12 | inactive
101 | Cc1nonc1NC(=O)c1ccccc1Br | inactive
102 | Cc1cc(N/C=C\C(=O)c2ccc(Cl)c(Cl)c2)no1 | inactive
103 | COc1ccc2nc(Nc3nc(-c4ccncc4)cs3)sc2c1 | inactive
104 | NC(=O)COC(=O)/C=C/c1ccc2ccccc2n1 | inactive
105 | O=C(NCCCc1ccccc1)C(=O)c1c[nH]c2ccccc12 | inactive
